# High-throughput results deposited in PubChem BioAssay by National Center for Advancing Translational Sciences (NCATS).
# TDP1 cell CPT: DT40-hTDP1 cell growth loss with CPT; AID 686979; hit rate 12% among 420,000; Potency, µM (highest dose often 46.2 µM), without a hit: at the top dose activity change, negative = growth inhibition, hits mostly inhibitors; chicken DT40 Tdp1-/-;hTDP1 cells + 20 nM CPT, ATP luminescence, 48 h; further: potency means the concentration at half of the fitted maximal effect; nearly all actives have a fitted effect of over 55% in size
#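 Chicken DT40 Tdp1-/- cells stably complemented with human TDP1 were seeded at 400 cells/well in medium containing 20 nM camptothecin, exposed to pin-transferred compounds, and grown at 37 °C for at least 48 hr. Viability was read as ATP luminescence.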
# HT1080NT lethal: kills 2HG-producing HT-1080-NT fibrosarcoma cells; HT-1080-NT fibrosarcoma viability, CellTiter-Glo ATP luminescence, 48 h; Potency, µM (doses to about 46.1 µM), without a hit: at the top dose activity, negative = less viability, actives largely listed as cytotoxic; hit rate 1.6% among 360,000; AID 686970;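 further: NT is the 2HG producing partner of a matched IDH1 knockdown line; potency means the concentration at half of the fitted maximal effect; 0% = DMSO-treated cells and -100% = media-only wells without cells; nearly all actives have a fitted effect of over 55% in size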
#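 Viability of the 2HG-overproducing fibrosarcoma line after 48 hours of compound exposure at 37 degrees C was determined by luminescence with CellTiter-Glo, and concentration-effect curves were then fitted and categorized.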
# HT1080 IDH1KD tx: kills HT-1080 cells with IDH1 knockdown | HT-1080 IDH1 knockdown viability, ATP luminescence, 48 h | Potency, µM (doses to about 46.1 µM), inactives show at the top dose activity, negative = toxicity, most hits filed as cytotoxic | hit rate 2% among 360,000;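 further: potency means the concentration at half of the fitted maximal effect; 0% = DMSO wells and -100% = cell-free medium wells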
#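 Cytotoxicity counter-line: IDH1KD HT-1080, 48 h, CellTiter-Glo. Curves classed by r2, magnitude and activity.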
# DT40 TDP1 no CPT: qHTS for Inhibitors of human tyrosyl-DNA phosphodiesterase 1 (TDP1): qHTS in cells in absence of CPT. Potency, µM (top dose mostly 46.2 µM), for inactives: at the highest dose activity change, negative = growth inhibition, usual class: inhibitors. hit rate 15% among 420,000. DT40 Tdp1-/- hTDP1 cells, no CPT, ATP luminescence, 48 h; further: potency means the concentration at half of the fitted maximal effect; nearly all actives have a fitted effect of over 55% in size
#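 Cells were dispensed at 400 per well, compounds added by pin tool, plates incubated ≥48 hr at 37 °C, then CellTiter-Glo added for 30 min at room temperature before luminescence reading. Line: DT40 Tdp1-/- complemented with hTDP1; camptothecin omitted.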
# IL1B secr inh: inhibitors of inflammasome signaling (IL-1 beta secretion). THP-1 LPS/ATP IL-1B secretion, AlphaLISA, 16 h; hits give low values. activity change, % at 57.5 µM. hit rate 4.7% among 360,000; in the data active means activity change below about -50%; inconclusive means mostly about -30% to -49%
#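 THP-1 cells pretreated 1 hr with compounds (up to 57.5 uM final), then stimulated with LPS (250 ng/mL final) plus ATP (1.25 mM final); secreted IL-1B measured by AlphaLISA after 16 hr, decreased signal indicating inhibition.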
# The depositor's hits bear a star; i = inactive; ? = inconclusive; . = no result shown; [ ] = remark or other dose. Hits are enriched below; roughly 19% of the tested compounds scored in any of these assays. Unless noted, the call rests on the fitted dose curve; in most records, active means well fitted curve in the direction sought with a large enough effect; inconclusive means small, poorly fitted or top-dose-only effect, or another doubt; inactive means no such curve, though single readings can be large; an effect the other way counts as inactive or inconclusive. Unless noted, on the % scale 0 is the no-effect control and ±100 the full control effect.
SMILES,TDP1 cell CPT,HT1080NT lethal,HT1080 IDH1KD tx,DT40 TDP1 no CPT,IL1B secr inh
COc1ccc(N2C[C@H](Cc3ccccc3)[C@@H](CC(=O)Nc3ccccc3)C2=O)cc1,?,-4.7%,-7.0%,20.6µM*,-6.4
COc1ccc(S(=O)(=O)N(C)C[C@H]2Oc3ncc(C#CC4(O)CCCC4)cc3C(=O)N([C@@H](C)CO)C[C@@H]2C)cc1,9.2µM*,-0.7%,-2.5%,?,-27.7
CCCCC(O)(c1ccc(CC)cc1)C(CN1CCOCC1)c1ccccc1 (configuration not stated),?,?,?,?,-53.7*
COc1cccc(-c2cc(C(=O)NC3CCCC3)c3ccccc3n2)c1,?,-10.8%,-2.6%,?,2.7
COC(=O)/C(=C1/OC(=O)C(c2ccccc2)=C1O)c1ccccc1,5.6%[9.04 µM],.,.,-9.7%[9.04 µM],.
COc1ccc(C(=O)/C=C2/C(=O)Nc3ccccc32)c(OC)c1,4.11µM*,18.4µM*,23.1µM*,2.59µM*,-100.9*
COc1ccc(NC(=O)CCc2nnc3n(CC(C)C)c(=O)c4ccccc4n23)cc1,0.4%,.,.,-19.9%,.
CCOc1ccc(C(=O)c2cn(CC(=O)Nc3ccc(Cl)cc3)c3cc4c(cc3c2=O)OCO4)cc1,?,.,.,13µM*,.
CCN(CC)S(=O)(=O)c1ccc(Cl)c(NC(=O)c2cc(Cl)ccc2Cl)c1,?,5.2%,8.4%,?,-11.4
COc1ccc(Cc2c(-c3cccc(Cl)c3)nc3ccc(C)cn23)c(C)c1,16.4µM*,?,?,20.6µM*,-15.5
COc1ccc(C(C#N)N2CCC(c3ccccc3)=N2)cc1OC (configuration not stated),-17.6%,19.7%,18.2%,-29.2%,-51.1*
O=C(Nc1ccc(N2CCCC2)cc1)c1cccc(Cl)c1,-23.6%,-14.9%,-4.6%,13µM*,-18.5
O=C1OCC2=C1C(c1ccc3c(c1)OCO3)c1cc3c(cc1O2)OCO3 (configuration not stated),2.06µM*,3.26µM*,6.51µM*,2.31µM*,5.6
C(=C\c1ccccc1)/CN1CCN(C(c2ccnc3ccccc23)c2nnnn2-c2ccc3c(c2)OCCO3)CC1 (configuration not stated),16.4µM*,?,?,20.6µM*,-0.1
Cc1ccc(OCCCC(=O)N(C)CC(=O)Nc2ccccc2Br)cc1,-13.1%,-11.7%,-16.0%,-17.7%,-55.4*
COc1cccc(-c2nc(N)nc(SC)c2C#N)c1,2.8%,-0.2%,-0.4%,-17.1%,-21.2
C#CCNC(=O)C[C@@H]1C[C@@]2(C(=O)OCC)CCC=C2N(CCC2=CCCCC2)C1=O,?,14.2%,1.5%,?,3.1
Fc1ccc(CNc2nc(-c3cccnc3)nc3ccccc23)cc1,?,-29.5%,?,18.4µM*,-68.6*
CCCCOc1ccc(S(=O)(=O)Nc2ccc(-c3ccc(N4CCCCCC4)nn3)cc2)cc1,13µM*,.,.,?,.
Cc1c(Cl)ccc2sc(NC(=O)c3ccc(S(=O)(=O)N4CCCc5ccccc54)cc3)nc12,?,.,.,18.4µM*,.
CCCCOC(=O)c1ccc(S(N)(=O)=O)o1,-5.1%,1.3%,9.2%,?,0.0
O=C(Nc1ccc(Br)cc1)Nc1nc2c(s1)CCCCCC2,14.6µM*,.,.,18.4µM*,.
CCN(CC(=O)Nc1cc(Cl)ccc1C)C(=O)C1CCN(c2ncnc3sc(C)c(C)c23)CC1,18.4µM*,?,?,6.51µM*,-12.3
O=C(NC1CC(=O)N(c2cccc(F)c2)C1)c1ccc(Br)o1 (configuration not stated),?,.,.,-25.2%,.
Cc1cc(SCc2cc(=O)[nH]c3ccccc23)nc2ccccc12,23.1µM*,-20.1%,?,?,44.8
SMILES,TDP1 cell CPT,HT1080NT lethal,HT1080 IDH1KD tx,DT40 TDP1 no CPT,IL1B secr inh
CNCc1ccccc1OCC(=O)Nc1ccccc1,1.7%,-0.5%,-0.4%,-1.7%,11.0
Cn1c(NCc2ccncc2)nc2cc(-c3ccsc3)sc2c1=O,-5.1%,3.2%,6.0%,-3.8%,0.0
Oc1ccc(-c2sc(Nc3ccccc3)n[n+]2-c2ccc(F)cc2)cc1,-10.2%,-0.3%,0.9%,-10.7%,16.3
CC(C)OCCCNC(=O)c1ccc2c(c1)S(=O)(=O)c1ccccc1C2=O,-7.5%,2.2%,15.6%,?,-1.2
N#C/C(=N\Nc1ccc(S(=O)(=O)N2CCc3ccccc32)cc1)C(N)=S,-18.4%,10.3µM*,9.2µM*,11.6µM*,-0.4
COc1cccc(NC(=S)NCc2ccc(F)cc2)c1,7.3%,2.3%,6.2%,0.5%,8.0
CC(=O)c1cccc(OCC(=O)c2cc(C)n(-c3cc(C)on3)c2C)c1,17.8µM*,-15.9%,-29.9%,17.8µM*,-16.7
O=C(NCc1ccccc1Cl)[C@H]1CCCN1C(=O)[C@H]1CCCN1C(=O)c1ccccc1,-19.7%,18.7%,10.2%,-13.7%,3.3
COc1cc2nc(C3CCC3)n(NC(=O)c3ccco3)c(=O)c2cc1OC,0.6%,8.4%,1.7%,2.9%,-57.3*
CC(NC(=O)CCNC(=O)c1ccco1)c1ccccc1 (configuration not stated),-11.3%,11.9%,7.6%,1.3%,-2.7
Cc1ccc(NC(=O)C2CCN(S(=O)(=O)c3ccc(C(C)(C)C)cc3)CC2)cc1S(=O)(=O)N1CCOCC1,?,-9.6%,0.0%,?,-13.5
CN(C)c1ccc(/C=C2/C=C(c3ccc4c(c3)CCCC4)OC2=O)cc1,?,4.0%,11.2%,?,10.2
CC(=O)Nc1ccc(NC(=O)c2sc3nc4n(c(=O)c3c2C)CCCCC4)cc1,11.6µM*,-0.3%,-15.0%,10.3µM*,-8.2
COC(=O)CC1C(=O)NCCN1C(=O)Nc1ccccc1 (configuration not stated),0.7%,24.4%,18.3%,1.0%,8.5
Brc1ccc(Sc2cnc3ccccc3n2)cc1,-11.1%,17.3%,5.8%,-21.9%,-11.5
O=C(NC1CCCC1)c1ccc(CSc2nc3ccncc3n2Cc2ccc(F)cc2)cc1,?,-1.2%,-12.1%,16.4µM*,2.6
CCOc1ccc(NC(=O)c2cccc(OC(=S)N3CCOCC3)c2)cc1,-4.3%,-1.2%,-5.3%,?,39.7
Cc1cc(C)cc(N(C(C)C(=O)NCc2ccc3c(c2)OCO3)S(C)(=O)=O)c1 (configuration not stated),-28.2%,-3.3%,-2.2%,-0.4%,9.3
COc1cc(NC(=O)c2ccc(C(=O)Nc3cc(OC)c(Cl)cc3OC)cc2)c(OC)cc1Cl,-2.9%,.,.,0.9%,.
COc1ccc(/C(N)=N/OC(=O)Cc2ccc(C)cc2)cc1OC,-22.3%,-0.2%,0.3%,?,12.0
Fc1cccc(-c2cncc(N3CCN(CCN4CCCC4)CC3)n2)c1,?,-20.8%,?,?,-9.1
C[C@]1(CC/C(=C/CO)CO)[C@H](CO)CC[C@@]23COC(=O)C2=CCC[C@@H]31,-2.4%,1.8%,-7.6%,-0.2%,5.2
